This is part of a sample that, as a whole, favours compounds with a hit. Of some 83,000 tested, about 20% had one in any assay.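 Results are percent growth after 48 hours of single-concentration exposure. 100 means growth as in untreated cells, lower positive values show inhibition; negative values down to -100 show cell death.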 Unmarked numbers belong to inactive results. The source made the active and inactive calls. How the source made its calls: active means growth percent below 10; inactive means the rest.

Seven molecules from PubChem BioAssay (NCI) can be followed below.

Among the test systems are HCT-15 colon; HT29 colon; SNB-75 CNS; SNB-19 CNS; U251 CNS; PC-3 prostate; SK-MEL-5 melanoma; UACC-62 melanoma; LOX IMVI melanoma; SK-MEL-28 melanoma; SK-MEL-2 melanoma; EKVX NSCLC; SN12C renal; UO-31 renal; TK-10 renal; ACHN renal; CAKI-1 renal; A498 renal; CCRF-CEM leukemia; MOLT-4 leukemia.
What all share (test): NCI-60 one-dose screen, 48 h (100 = growth as untreated, 0 = no growth, -100 = all killed)
Details in all cases: 10 µM unless noted

As to `Cc1ccc(Sc2oc(-c3ccc(C)cc3)nc2[P+](c2ccccc2)(c2ccccc2)c2ccccc2)cc1`, the growth was 0.625% (active) with HCT-15 colon; 1.95% (active) with HT29 colon; -23.6% (active) in the assay on SNB-75 CNS; 14% with SNB-19 CNS; 12.9% with U251 CNS; 5.64% (active) with PC-3 prostate. The growth in the assay on SK-MEL-5 melanoma is -97.7% (active); in the assay with UACC-62 melanoma, -38.1% (active); in the assay on LOX IMVI melanoma it was -69.3% (active); in the assay with SK-MEL-28 melanoma, 17%; with SK-MEL-2 melanoma it was -36% (active); in the assay with EKVX NSCLC it was 6.65% (active). Also, the growth was 3.64% (active) with SN12C renal; -22.3% (active) in the assay with UO-31 renal; 22.7% in the assay on TK-10 renal; -6.75% (active) in the assay with ACHN renal; -23.2% (active) in the assay on CAKI-1 renal; -40.5% (active) in the assay on A498 renal. Further, the results for the growth in the assay on CCRF-CEM leukemia and with MOLT-4 leukemia were -2.03% (active) and -25.9% (active), respectively.
Regarding `Cc1cc(Cl)ccc1NC(=O)c1cc2ccccc2cc1O`, the growth is 13.2% in the assay with HCT-15 colon; 80.5% in the assay on HT29 colon; 38.1% with SNB-75 CNS; 20% in the assay on SNB-19 CNS; -14% (active) in the assay on U251 CNS; 0.952% (active) with PC-3 prostate. For the same molecule, the growth was 8.89% (active) in the assay on SK-MEL-5 melanoma; 19.1% in the assay on UACC-62 melanoma; 28.9% with LOX IMVI melanoma; 41.6% with SK-MEL-28 melanoma; -2.55% (active) in the assay with SK-MEL-2 melanoma; 44.2% in the assay with EKVX NSCLC. In addition, the growth with SN12C renal was 3.74% (active); in the assay with UO-31 renal, -2.52% (active); in the assay with TK-10 renal, -0.787% (active); in the assay with ACHN renal, 8.67% (active); in the assay on CAKI-1 renal it was -5.76% (active); in the assay with A498 renal, -12.8% (active). Also, the growth with CCRF-CEM leukemia was 8.07% (active); in the assay with MOLT-4 leukemia it was 17.7%.
Regarding `Cc1oc(-c2ccc(Cl)cc2)nc1/C=C/C(=O)c1ccccc1`, the growth in the assay on HCT-15 colon is 97.5%; with HT29 colon, 107%; in the assay on SNB-75 CNS, 93.2%; in the assay on SNB-19 CNS, 97.6%; with U251 CNS it was 97.5%; in the assay with PC-3 prostate, 93.6%. Further, the growth with SK-MEL-5 melanoma was 99%; in the assay with UACC-62 melanoma, 87.5%; in the assay on LOX IMVI melanoma, 99.6%; in the assay on SK-MEL-28 melanoma, 105%; with SK-MEL-2 melanoma it was 100%; in the assay with EKVX NSCLC it was 95%. Also, the growth in the assay on SN12C renal is 95.6%; with UO-31 renal, 83.9%; in the assay on TK-10 renal, 122%; in the assay on ACHN renal, 101%; with CAKI-1 renal it was 91.9%; in the assay with A498 renal it was 101%. Besides, the results for the growth with CCRF-CEM leukemia and with MOLT-4 leukemia were 97% and 92.3%, respectively.
With `O=C1NC(=O)c2c1c1c3ccccc3ccc1c1[nH]c3ccc(Br)cc3c21`, the growth is 13.4% with HCT-15 colon; 26.4% with HT29 colon; 22.8% in the assay with SNB-75 CNS; 23.8% in the assay on SNB-19 CNS; 20.7% in the assay on U251 CNS; 3.55% (active) with PC-3 prostate. Besides, the growth was -82.5% (active) with SK-MEL-5 melanoma; 29.9% with UACC-62 melanoma; 22.8% with LOX IMVI melanoma; 44.4% in the assay with SK-MEL-28 melanoma; 35.4% in the assay with SK-MEL-2 melanoma; 18% in the assay with EKVX NSCLC. The growth is 9.28% (active) in the assay with SN12C renal; 2.24% (active) with UO-31 renal; 36.8% in the assay on TK-10 renal; 1.55% (active) in the assay with ACHN renal; 15.8% in the assay on CAKI-1 renal; -10.7% (active) with A498 renal. For the same molecule, the growth in the assay on CCRF-CEM leukemia was 10.8%; in the assay on MOLT-4 leukemia, 9.35% (active).
In the case of `CC(=O)Cc1nsc(NC(=O)c2cc(-c3cc(Cl)cc(Cl)c3)oc2C)n1`, the growth is 99.4% with HCT-15 colon; 102% in the assay with HT29 colon; 84.1% in the assay with SNB-75 CNS; 101% in the assay with SNB-19 CNS; 93.2% in the assay on U251 CNS; 93.7% in the assay with PC-3 prostate. The growth in the assay with SK-MEL-5 melanoma is 99.9%; in the assay on UACC-62 melanoma it was 88.7%; in the assay on LOX IMVI melanoma, 97%; with SK-MEL-28 melanoma, 103%; in the assay on SK-MEL-2 melanoma, 102%; in the assay on EKVX NSCLC, 97.3%. The growth is 98.8% in the assay on SN12C renal; 81% in the assay on UO-31 renal; 130% with TK-10 renal; 105% with ACHN renal; 90.8% with CAKI-1 renal; 103% in the assay with A498 renal. For the same molecule, the results for the growth with CCRF-CEM leukemia and with MOLT-4 leukemia were 103% and 96.7%, respectively.
For `CCOc1ccc(NC(=O)CSc2oc(-c3ccccc3)nc2S(=O)(=O)c2ccc(F)cc2)cc1`, the growth in the assay with HCT-15 colon was 77%; in the assay on HT29 colon it was 73.7%; with SNB-75 CNS, 103%; with SNB-19 CNS, 88%; with U251 CNS, 53.4%; in the assay on PC-3 prostate it was 55.7%. In addition, the growth with SK-MEL-5 melanoma is 79.7%; in the assay on UACC-62 melanoma, 62.8%; in the assay on LOX IMVI melanoma, 74.1%; in the assay on SK-MEL-28 melanoma, 72.6%; in the assay on SK-MEL-2 melanoma, 81.4%; with EKVX NSCLC, 82.7%. Further, the growth is 89.4% in the assay on SN12C renal; 94.5% in the assay on UO-31 renal; 83% in the assay with TK-10 renal; 73.7% in the assay with ACHN renal; 82.8% in the assay with CAKI-1 renal; 63.7% in the assay with A498 renal. Moreover, the values for the growth with CCRF-CEM leukemia and in the assay with MOLT-4 leukemia were 79.8% and 63.9%, respectively.
Take `COc1ccc(/C=N/NC(=O)CCN2c3ccccc3Sc3ccccc32)cc1`: the growth in the assay on HCT-15 colon is 43.9%; in the assay on HT29 colon, 57%; in the assay on SNB-75 CNS, 80.1%; with SNB-19 CNS, 75.4%; with U251 CNS, 91.5%; in the assay with PC-3 prostate, 61.4%. For the same molecule, the growth in the assay with SK-MEL-5 melanoma was 70.4%; in the assay on UACC-62 melanoma, 63%; with LOX IMVI melanoma, 60.9%; with SK-MEL-28 melanoma it was 80.9%; with SK-MEL-2 melanoma it was 95.6%; with EKVX NSCLC it was 79.7%. In addition, the growth is 88.1% with SN12C renal; 66.5% in the assay on UO-31 renal; 111% in the assay with TK-10 renal; 86.6% in the assay on ACHN renal; 41.5% with CAKI-1 renal; 55.7% in the assay with A498 renal. Besides, the values for the growth with CCRF-CEM leukemia and in the assay with MOLT-4 leukemia were 82.7% and 97.8%, respectively.
